# Reference: PubChem BioAssay (EPA / NIEHS)
# The source made the active and inactive calls. Rule for the calls: active = hit-call score of the fitted dose curve at least 0.9, where 1 is the maximum; inactive = score below 0.9.
# Biological target: Paired box protein Pax-6 (Homo sapiens) (UniProt P26367)
# Experiment: ATG_Pax6_CIS: Attagene CIS-FACTORIAL HepG2 Assay for human Paired Box 6 (PAX6) (AID 2282956)
# Conditions: HepG2 CIS-FACTORIAL PAX6 reporter transcription, RNA readout; actives raise or lower the signal
# Experimental: ATG_CIS is a cell-based, multiplexed-readout assay that uses HepG2, a human liver cell line, with measurements taken at 24 hours after chemical dosing in a 24-well plate.ATG_Pax6_CIS is one of 52 assay component(s) measured or calculated from the ATG_CIS assay. It is designed to make measurements of mRNA induction, a form of inducible reporter, as detected with fluorescence intensity signals by Reverse transcription polymerase chain reaction (RT-PCR) and Capillary electrophoresis technology.Data from the assay component ATG_Pax6_CIS was analyzed into 1 assay endpoint. This assay endpoint, ATG_Pax6_CIS, was analyzed with bidirectional fitting relative to DMSO as the negative control and baseline of activity. Using a type of inducible reporter, measures of mRNA for gain or loss-of-signal activity can be used to understand the reporter gene at the transcription factor-level as they relate to the gene PAX6. Furthermore, this assay endpoint can be referred to as a primary readout, because this assay has produced multiple assay endpoints where this one serves a reporter gene function. To generalize the intended target to other relatable targets, this assay endpoint is annotated to the dna binding intended target family, where the subfamily is paired box protein.
# Human liver HepG2 cells are transiently transfected with multiple reporter transcription units (MRTUs) in 6-well plates using FuGene 6 reagent (Roche; 3 ml FuGene/1 mg DNA). The MRTU constructs are regulated by a cis-regulating element (promoter). […] A major difference between the CIS and TRANS system is that in CIS activities of endogenous TFs are measured, whereas the TRANS assay evaluates changes in activities of exogenous, chimeric NR-Gal4 proteins. […] At the end of 24 hour incubation, total RNA was isolated using TriZol reagent (Invitrogen). The isolated RNA is then reverse-transcribed using oligo(dT) primer and Mo-MLV reverse transcriptase (Invitrogen) with DNAse I (Ambion) treatment for 30 min. The one-tenth of the produced cDNA was amplified by PCR using Taq DNA polymerase (Invitrogen) and two reporter sequence-specific primers. The PCR products were fluorescently labeled by primer extension with 6-arboxyfluorescein (6-FAM) 5'-labeled reporter sequence-specific primer (2 min at 95 C, 20 s at 68 C and 10 min at 72 C) and these products were digested with 5U of HpaI (New England Biolabs) for 2h at 37 C. The fragments were purified using Qiaquick PCR columns (Qiagen), analyzed on an ABI 3130xL genetic analyzer (Applied Biosystems) with peak positions identified by using a set of X-rhodamine (ROX)-labeled MapMarker1000 molecular weight standards (BioVentures). The raw capillary electrophoresis data was processed using Attagraph software (Attagene).
# Paired box protein Pax-6 (Homo sapiens), sequence (P26367 whole entry, looked up): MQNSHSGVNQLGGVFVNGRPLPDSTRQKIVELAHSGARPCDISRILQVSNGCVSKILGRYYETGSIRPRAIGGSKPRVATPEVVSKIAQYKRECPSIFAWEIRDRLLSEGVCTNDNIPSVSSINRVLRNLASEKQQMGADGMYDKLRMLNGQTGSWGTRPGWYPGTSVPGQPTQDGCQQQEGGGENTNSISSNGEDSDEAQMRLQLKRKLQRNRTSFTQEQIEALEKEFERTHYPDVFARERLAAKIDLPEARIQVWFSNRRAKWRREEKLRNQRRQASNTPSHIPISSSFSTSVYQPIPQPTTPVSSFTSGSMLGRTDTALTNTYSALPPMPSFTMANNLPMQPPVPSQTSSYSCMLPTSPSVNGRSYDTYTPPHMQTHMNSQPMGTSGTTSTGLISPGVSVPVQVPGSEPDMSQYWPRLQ
SMILES,outcome,AC50
O=c1c2ccccc2c(=O)c2c1cc(Cl)c1[nH]c3c([nH]c12)c(Cl)cc1c(=O)c2ccccc2c(=O)c13,inactive,–
CCCCCCCCCCCC#N,inactive,–
O=C(O)c1cc[c]([Hg][Cl])cc1,inactive,–
CCC1CCC(=O)O1 (stereo not given),inactive,–
COCC(=O)N(c1c(C)cccc1C)N1CCOC1=O,inactive,–
N#CCCCCC#N,inactive,–
NNc1ccccc1,inactive,–
CCOP(=O)(OCC)Oc1ccc([N+](=O)[O-])cc1,inactive,–
N#Cc1cc(I)c(O)c(I)c1,inactive,–
CC(C)(C)C(=O)CCl,inactive,–
C[N+](C)(C)CC(=O)O,inactive,–
Nc1ccc(Cl)c(Cl)c1,inactive,–
Cc1ccccc1CCl,inactive,–
CC(O)CN(CC(C)O)CC(C)O (stereo not given),inactive,–
CC1OC(C)OC(C)O1 (stereo not given),inactive,–
[CH3][Sn]([CH3])([Cl])[Cl],inactive,–
CC(C)[C@@H](C(=O)O[C@@H](C#N)c1cccc(Oc2ccccc2)c1)c1ccc(Cl)cc1,inactive,–
CCCC=NO,inactive,–
[Cl][Sb]([Cl])[Cl],–,133 µM (active)
COC(C)(C)CCC[C@H](C)C/C=C/C(C)=C/C(=O)OC(C)C,–,100 µM (active)

SMILES,outcome,AC50
CCOC(=O)N(C)N=O,inactive,–
CCC(=O)c1ccc(Cl)cc1,inactive,–
O=C(CCl)c1ccccc1,inactive,–
O=C(O)CCl,inactive,–
BrCBr,inactive,–
CC(C)C(=O)Cl,inactive,–
N#CCCCl,inactive,–
CC1(C)C(=O)NC(=O)NC1=O,inactive,–
[N-]=[N+]=CC(=O)OC[C@H](N)C(=O)O,inactive,–
C=C(Cl)CCl,inactive,–
CCCCCCCCCCCCCCCC[N+](C)(C)C,inactive,–
Cc1cc(C)c(C2=C(OC(=O)CC(C)(C)C)C3(CCCC3)OC2=O)c(C)c1,–,104 µM (active)
C=CCc1ccc(OC(=O)Cc2ccccc2)c(OC)c1,inactive,–
CCOP(O)OCC,inactive,–
Nc1ccccc1C(=O)OCCc1ccccc1,inactive,–
O=C(CCN1CC1)OCC(CO)(COC(=O)CCN1CC1)COC(=O)CCN1CC1,inactive,–
Cc1ncc(C[n+]2csc(CCO)c2C)c(N)n1,inactive,–
CCOC(=O)C1OC1(C)c1ccccc1 (stereo not given),inactive,–
CC(C)COP(=O)(OCC(C)C)OCC(C)C,inactive,–
CNC(=O)Oc1cc(C)c(SC)c(C)c1,inactive,–
